From PubChem BioAssay (NCATS)
Inconclusive results are not listed. Activity calls are given as the source filed them. Calls come from the whole dose curve; as a rule, active = well fitted cell-killing curve with a large enough effect; inconclusive = small, poorly fitted or top-dose-only effect, or effect the other way; inactive = flat fitted curve, though single readings scatter.

These compounds were tested on Tov112D (assay: Primary qHTS to identify gynecologic anti-cancer compounds using libraries of approved drugs and bioactive compounds (AID 1345084; note: nearly all actives have a fitted effect of over 55% in size)). Conditions: Gynecologic cancer cell panel viability, ATPlite luminescence, 48 h; series mostly up to 57.5 µM; activity change, negative = cytotoxicity: at the top concentration.
Outline: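 Measured: luminescence after ATPlite addition (15 min, RT). Exposure: 48 h, 37 C, 5% CO2.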
% is set by controls: 0 for no effect and ±100 for the full control effect.

| SMILES | activity change, negative = cytotoxicity |
| --- | --- |
| CC(C)=CCC/C(C)=C/CO[C@@H]1O[C@H](CO[C@@H]2OC[C@](O)(CO)[C@H]2O)[C@@H](O)[C@H](O)[C@H]1O | -1.21% [at 25.3 µM] (inactive) |
| CC1C2=CC(=O)OC2(O)CC2C1C(O)CC1C(C)(CO)CCCC21C (stereo unspecified) | -1.58% [at 38.5 µM] (inactive) |
| CC1CC(=O)[C@]2(O)C(C(=O)OCCc3ccc(O)c(O)c3)=CO[C@@H](O[C@@H]3O[C@H](CO)[C@@H](O)[C@H](O)[C@H]3O)[C@H]12 (stereo partly specified) | 6.23% [at 25.3 µM] (inactive) |
| COC(=O)C1=COC(OC2OC(CO)C(O)C(O)C2O)C2C(C)C(OC(=O)/C=C/c3ccc(O)cc3)C(O)C12 (stereo unspecified) | -2.26% [at 25.3 µM] (inactive) |
| C[C@H](O)C(O)(C(=O)OCc1ccccc1NC(=O)CCC(N)C(=O)O)[C@H](C)O (stereo partly specified) | 2.16% [at 25.3 µM] (inactive) |
| CN[C@H](CNC(=O)N1CCC[C@@H]([C@@H](OCCNC(=O)OC)c2cccc(Cl)c2)C1)C[C@H]1CCCOC1 | 13.3% (inactive) |
| C/C=C(\C)C(=O)OC1CC2C(CC=C3CC(OC4CC(OC)C(OC5CC(OC)C(OC6CC(OC)C(OC7CC(OC)C(OC8CC(OC)C(OC9OC(CO)C(O)C(O)C9O)C(C)O8)C(C)O7)C(C)O6)C(C)O5)C(C)O4)CCC32C)C2(O)CCC(C(C)=O)C12C (stereo unspecified) | -1.72% [at 6.55 µM] (inactive) |
| CC(C)=C1CC2[C@](C)(CC[C@@H](OC(=O)C3(C)OC3C)[C@@]2(C)O)CC1=O (stereo partly specified) | 1.22% [at 38.5 µM] (inactive) |
| Nc1ccc(-n2nc(C(F)(F)F)cc2C(F)(F)F)cc1 | 13% (inactive) |
| COc1cc(C(C)=O)ccc1O[C@@H]1O[C@H](CO)[C@@H](O)[C@H](O)[C@H]1O | -1.29% [at 38.5 µM] (inactive) |
| COc1cc(C(C)=O)ccc1O[C@@H]1O[C@H](CO[C@@H]2OC[C@@H](O)[C@H](O)[C@H]2O)[C@@H](O)[C@H](O)[C@H]1O | -6.94% [at 25.3 µM] (inactive) |
